The list is not random: actives were taken first. Their share in the collection is about 7.3%.
FMDV inh: foot and mouth disease virus antiviral activity; FMDV antiviral cell-based qHTS; Potency, µM (highest dose often 57.9 µM), most hits filed as inhibitors; hit rate 1.2% among 410,000; calls by dose curve; tested in HEK293T cells; further: read-out not given here; nearly all actives have a fitted effect of over 45% in size
VACV mCherry inh: inhibitors of vaccinia virus infection (mCherry reporter signal); AID 720579; Vaccinia virus mCherry reporter infection, fluorescence; Potency, µM (highest dose often 36.5 µM), actives largely listed as inhibitors; hit rate 0.63% among 310,000; calls by dose curve; tested in A549 cells; further: nearly all actives have a fitted effect of over 35% in size
HCMV inh: blocks human cytomegalovirus replication | activity change, negative = inhibition, % at 57.5 µM | HFF cells, HCMV-luciferase reporter, 72 h; stronger effect = lower value | hit rate 4.5% among 410,000; in the data active means activity change below about -60%; inconclusive means no clear call, values can overlap the other calls; inactive means above about -39%
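Compounds were evaluated in HFFs infected with an HCMV luciferase reporter virus (MOI 1 PFU/cell). Luciferase in lysates collected 72 h post infection served as the replication measure.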
VACV Venus inh: inhibitors of vaccinia virus (Venus reporter) | Vaccinia virus Venus reporter expression, fluorescence | Potency, µM (titrated, usually from 36.5 µM), most hits filed as inhibitors | hit rate 0.46% among 330,000 | AID 720580; calls by dose curve; tested in A549 cells; further: nearly all actives have a fitted effect of over 30% in size
HCV inh: blocks hepatitis C virus | Huh7.5.1 HCVcc-Cre infection, luciferase reporter, 44 h | Potency, µM (titrated, usually from 41.8 µM), usual class: inhibitors | hit rate 3.4% among 340,000 | AID 651820; active means well fitted inhibition curve with a large enough effect; inconclusive means small, poorly fitted or top-dose-only effect, or another doubt; inactive means no such curve, though single readings can be large or run the other way
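Reporter virus HCVcc-Cre (~0.5 moi) infects cells exposed to compound; seeding density 1,000 cells/well with 4 h settling beforehand. Luminescence, 15 sec read, taken 44 h post-infection following a 15 min RT substrate incubation.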
Hits are given with their value; - = inactive; ? = inconclusive; . = not tested or not shown; + = active, no number; ! = a repeat was not active; [ ] = dose if it differs, or a comment.

SMILES	FMDV inh	VACV mCherry inh	HCMV inh	VACV Venus inh	HCV inh
CC(C)c1cccc(NC(=O)COC(=O)c2ccccc2OCc2cccc(Br)c2)c1	.	-	.	-	.
NC(Cc1ccc(C(F)(F)F)cc1)c1csc(Nc2ncccn2)n1 (configuration not stated)	-	-	-	-	.
COc1ccc(/C=N/NC(=O)c2cccnc2)cc1COc1ccc([N+](=O)[O-])c(C)c1	40µM	-	-76	-	-
COc1cccc(-c2c(-c3cc(OC)cc(OC)c3)n(C)c3ccc(-c4cnc(N5CCOCC5)nc4)cc23)c1	-	-	-65	?	-
O=C(NC(=S)Nc1ccc(N2CCOCC2)cc1)c1ccc2c(c1)OCCO2	-	.	-84.7	.	7.94µM
CC(=O)N1CC(C)Sc2ccc(S(=O)(=O)NC(C)c3ccccc3)cc21 (configuration not stated)	-	-[7.34 µM]	-72	-[7.34 µM]	?
Cc1ccc(C(=O)O/N=C(\N)c2ccccc2)c(Cl)c1	-	-	?	-	?
CC(C)C[C@H]1CNC(=S)N1C[C@H]1CCCN1C[C@H](Cc1ccc(O)cc1)N1C[C@H](Cc2ccccc2)N(CCc2ccccc2)C1=S	-	-	-	-	.
COc1ccc(C(=O)/C=C/C(=O)N(Cc2ccc(F)cc2)C(C(=O)NC2CCCCC2)c2ccncc2)c(O)c1 (configuration not stated)	?	-	.	?	?
C=C1CCC2C(C)(C)[C@H](O)CC[C@@]2(C)[C@@H]1COc1cc(=O)oc2ccccc12 (some centres not stated)	?	-	.	?	-
COc1ccccc1CNC(=O)c1ccc2nc(C)c(N(C)Cc3ccc(NC(C)=O)cc3)n2c1	-	-	-	-	.
c1csc(CNc2nc(-c3ccc4c(c3)OCO4)nc3ccccc23)c1	-	.	.	.	.
COc1ccc(CN2CC(=O)N(c3ccccc3OC)C2=S)cc1OC	-	-	-	-	-
Fc1ccc(N2CCN(c3nc(-c4ccco4)cc(C(F)(F)F)n3)CC2)cc1	?	-	-	-	?
O=C(Cc1cccs1)Nc1cccc(-c2nc3cc4ccccc4cc3[nH]2)c1	-	?	-87.7	10µM	11.2µM
CCOC(=O)C1C(c2ccc(C(=O)O)cc2)NC(=O)NC1(O)C(F)(F)F (configuration not stated)	-	-	-72	-	-
O=C(Nc1cccc(Cl)c1)Nc1ccc2nc(-c3ccc(F)c(Cl)c3)nn2c1	.	.	-	.	.
O=[N+]([O-])c1cnn(-c2nc(-c3ccco3)cc(C(F)(F)F)n2)c1	-	-	-97	-	-
O=C(CSc1nnc(NC(=O)C2CC2)s1)Nc1ccccc1Cl	-	-	-63.5	-	-
N/C(=N\OC(=O)c1ccc(Cl)cc1Cl)c1ccncc1	-	.	-	.	-
CSc1ccc2c(c1)C(N1CCN(C)CC1)Cc1ccccc1S2 (configuration not stated)	?	?	-75!	?	?
O=C(CCl)Nc1cccc(-c2cnc3ccccc3n2)c1	25µM	11µM	-98	?	?
O=C1CC(c2ccco2)Cc2[nH]c(=O)c(C(=O)Nc3ccccc3)cc21 (configuration not stated)	.	-	.	-	.
COc1ccc(CC(=O)Nc2cccc(-c3nnc(-c4cccc(C)c4)o3)c2)cc1OC	40µM	-[1.46 µM]	-	?	6.3µM
COc1ccc(CC(=O)NCCc2cn(C)c3ccccc23)cc1OC	.	.	-	.	.
SMILES	FMDV inh	VACV mCherry inh	HCMV inh	VACV Venus inh	HCV inh
Cc1ccc(S(=O)(=O)N(C)C)cc1NC(=O)c1cncc(Br)c1	?	6.31µM	?	8.91µM	?
CCCCN(CCCC)C(=O)c1cn(CC)c2cc(N3CCN(C)CC3)c(F)cc2c1=O	-	-	-65.8	-	-
COc1ccc(-c2ccc(NS(=O)(=O)c3cc(C)c(C)cc3C)cc2)nn1	-	-	-76.9	-	.
COc1ccc(-c2nn(-c3ccccc3)cc2/C=N/NC(N)=S)cc1OC	-	?	-	?	11.2µM
Cc1c(NS(=O)(=O)c2ccccc2)ccc([N+](=O)[O-])c1Cl	-	?	-64.7	?	-
Cc1cc(OCCn2ccnc2)cc(C(C)C)c1	-	-	-	-	?
COC(=O)[C@@]1(Cc2ccc(OC)cc2)[C@H]2c3cc(C(=O)N4CCCC4)n(CCn4cc([N+](=O)[O-])nc4C)c3C[C@H]2CN1C(=O)c1ccccc1	-	-	-74	-	-[8.37 µM]
Cc1nc(C)c(C(=O)N2CCCC(C(=O)c3ccc(Cl)cc3C)C2)s1 (configuration not stated)	-	.	-	.	-
CO/N=C(/COc1ccc(F)cc1)c1ccc(OC)cc1	-	-	-103	-	-
Cc1cccc(C)c1OCC(=O)Nc1nonc1-c1ccc(Br)cc1	-	-	-	-	.
O=C(O)CN=C(Nc1cc(Cl)cc(Cl)c1)NC(c1ccccc1)c1ccccc1	-	-	-	-	.
CCOc1cc(/C=C/c2cc(C(F)(F)F)[nH]c(=O)n2)ccc1O	?	?	-98.4	-	-
Cc1occc1-c1nnc(SCC(=O)Nc2ccccc2)n1Cc1ccccc1	.	-	-62	-	-
O=C(Nc1ccc(N2CCN(C(=O)c3ccccc3)CC2)cc1)c1cccs1	-	-	-	-	-
CCC(=O)N=c1sc2cc(F)cc(F)c2n1C	-	-	-62	-	-
CCn1c2ccccc2c2cc(NC(=O)c3cc(OC)c(OC)c(OC)c3)ccc21	-	?	-88	?	?
COc1ccc(OC)c(S(=O)(=O)N2CCC(C(=O)N3CCN(c4ccc(F)cc4)CC3)CC2)c1	?	-	-62	-	?
COC(=O)C1=C(C)N(Cc2cccc(C(F)(F)F)c2)C(=NCc2cc(OC)c(OC)c(OC)c2)NC1CCc1ccccc1 (configuration not stated)	.	.	-	.	.
Cc1ccc(Sc2ccc(N3CCC(C(=O)Nc4ccc(C)c(F)c4)CC3)nn2)cc1	-	-	-	-	.
COc1cccc(N2CCN(c3c4c(nc5nncn35)CCC4)CC2)c1	?	?	-94.7	?	.
O=C(c1cc(C(F)(F)F)cc(C(F)(F)F)c1)N1CCC[C@@]2(CCN(Cc3ccncc3)C2)C1	-	.	.	.	.
COc1ccccc1NC(=O)c1cc(-c2ccc(C)o2)nc2ccccc12	-	-	-71	-	-
CCCN(CCC)c1cc(C)nc2nc(-c3ccc(C(C)(C)C)cc3)nn12	-	-	-	-	.
COc1ccc(OC)c2sc(N3CCN(C(=O)c4ccc([N+](=O)[O-])s4)CC3)nc12	-	-	-	-	?
C=CCN1C(=O)NC(c2ccccc2)(C(F)(F)F)S/C1=C(\C#N)c1nnc(N2CCOCC2)n1-c1ccccc1 (configuration not stated)	32µM	.	-	.	?
